Hits are enriched below; roughly 4.9% of the tested compounds scored in any of these assays.
PP1 inh: blocks human PP1-alpha phosphatase, a PP5 counter-screen; P62136; purified PP1alpha, OMFP fluorescence; inhibition, % at 6.7 µM; 320,000 compounds, 0.9% hits;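 active = inhibition above the mean inhibition of all tested compounds plus 3 SD, computed separately for each screening campaign, cut at about 15% in these data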
Target sequence (P62136 whole entry, looked up): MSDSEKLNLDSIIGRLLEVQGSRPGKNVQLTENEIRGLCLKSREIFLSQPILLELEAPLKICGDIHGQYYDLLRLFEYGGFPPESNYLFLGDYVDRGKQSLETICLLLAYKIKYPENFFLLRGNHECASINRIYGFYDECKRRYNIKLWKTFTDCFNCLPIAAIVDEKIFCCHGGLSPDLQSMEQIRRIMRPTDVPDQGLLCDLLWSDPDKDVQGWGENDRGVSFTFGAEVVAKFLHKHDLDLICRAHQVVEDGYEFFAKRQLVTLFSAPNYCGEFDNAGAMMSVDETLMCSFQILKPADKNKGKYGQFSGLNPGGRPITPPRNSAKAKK
CSC inhib: cancer stem cell inhibition; cancer stem cell-like cells viability, luminescence; inhibition, % at 7.5 µM; 300,000 compounds, 1.1% hits; in the data active = inhibition above about 75%; inconclusive = no clear call, values can overlap the other calls; tested in HMLE shEcad cells
Calb FLC: C. albicans growth modulation with fluconazole. C. albicans CaCi-2 (fluconazole-resistant clinical isolate) + fluconazole, Alamar Blue growth, 48 h. growth inhibition, % (test concentration not listed). 300,000 compounds, 0.57% hits. AID 1979;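 active = growth inhibition above about 58% in most replicates, limit read from the data, passing the limit was not always enough; inconclusive = exactly half the replicates above a set limit; inactive = most replicates below a set limit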;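 also: all wells also contain fluconazole at 8 µg/ml as a sub-toxic cotreatment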
PP5 primary: blocks human protein phosphatase 5 activity. P53041. purified PP5c, OMFP substrate fluorescence. inhibition, % at 6.7 µM. 320,000 compounds, 0.18% hits;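 active = inhibition above the campaign's mean inhibition across all tested compounds plus 3 SD, cut at about 9.5% in these data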
Mdm2 MdmX PPI: human Mdm2/MdmX binding inhibition. O15151+Q00987. SaOS-2 split-luciferase Mdm2/MdmX complementation, luminescence. inhibition, % at 8 µM. 330,000 compounds, 3% hits. AID 485346;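 active = inhibition of at least 50% at 8 µM in the primary screen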
Beta apoptosis: beta cell apoptosis inhibition; INS-1E cytokine-induced death, ATP luminescence, 48 h; percent of positive-control rescue, neutral wells zero; protection from apoptosis, % (concentration not given with the values); 300,000 compounds, 0.8% hits; AID 435005;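 active = Every replicate reaches about 75%, or at least half do and their mean reaches it too, limit read from the data; inconclusive = At least half of replicates reach the limit but their mean does not; inactive = Under half of replicates reach the limit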;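 also: higher means more ATP so stronger rescue from cytokine killing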
Large screens that a line does not name were inactive.

COc1ccc(-c2ccc(C)cc2)cc1[C@H]1[C@@H]2C=CCC[C@@]2(C)C(=O)N1Cc1ccccc1	CSC inhib 115
CN(C(=O)CSc1nnc(-c2ccco2)o1)C1CCCCC1	Calb FLC 94.6
Nc1sc2c(c1C(=O)NC1CC1)CCCC2	none (no result: PP1 inh, Calb FLC, PP5 primary)
COc1cccc(CCNC(=O)c2ccc(OC)c(OC3CCN(C(C)C)CC3)c2)c1	none (no result: Beta apoptosis)
C#CCOCCOCCOCCNc1nc(N2CCN(C(=O)[C@H](CCC(=O)O)n3cc([C@@H](N)CO)nn3)CC2)nc(N2CCN(C(=O)[C@H](CCC(=O)O)n3cc([C@@H](N)CCSC)nn3)CC2)n1	none (no result: PP1 inh, Calb FLC, PP5 primary)
CCOC(=O)CC(/C(C)=N\O)c1ccccc1 (configuration not stated)	Calb FLC 99
O=C(/C=C/c1c(F)cccc1Cl)Nc1ncccn1	none
Cc1c(OC(C)C(=O)NCC2CCC(C(=O)O)CC2)ccc2c(-c3ccccc3)cc(=O)oc12 (configuration not stated)	none
CCSc1nccc(-c2nn(-c3ccc(C)cc3)ccc2=O)n1	none (no result: Calb FLC)
CCCCN(CC)CCNC(=O)CCC(=O)Nc1ccc2nc(N3CCN(C)CC3)cc(C)c2c1	none
CCOC(=O)N1CCN(c2ccc(S(=O)(=O)N3CCOCC3)cn2)CC1	none (no result: PP1 inh, Calb FLC, PP5 primary)
O=C(CCN1CCCCC1=O)NC1CCCN(Cc2ccc(Cl)cc2)C1 (configuration not stated)	none
COc1cc(C=O)ccc1OC(=O)c1cccnc1	none (no result: CSC inhib, Beta apoptosis)
CCOC(=O)C1=C(N)Oc2cc(O)ccc2C1c1cccc(Cl)c1 (configuration not stated)	CSC inhib 82.0
O=C(c1ccc(-c2ccc(Cl)cc2)o1)N1CCN(c2ccc([N+](=O)[O-])cc2Cl)CC1	PP1 inh 16, Beta apoptosis 113
COc1ccc(NC(=S)NC(NC(=O)/C=C/c2ccccc2)C(Cl)(Cl)Cl)cc1 (configuration not stated)	none (no result: Beta apoptosis)
Cc1cn(-c2cc(C(=O)Nc3ccc(C)c(NC(=O)C(=O)c4c[nH]c5ccccc45)c3)cc(C(F)(F)F)c2)cn1	CSC inhib 131
Cc1csc(NC(=O)CCS(=O)(=O)c2ccc(Br)cc2)n1	none (no result: CSC inhib)
CC(C)N1CCc2c(sc(NC(=O)c3nc4ccccc4s3)c2C(N)=O)C1	Calb FLC 119
COc1ccc(CNC(=O)C2CC(c3cc(C(F)(F)F)cc(C(F)(F)F)c3)=NO2)cc1 (configuration not stated)	none
C=CCc1ccc(OCCOc2cccc3ccc(C)nc23)c(OC)c1	none
CC(=O)Nc1ccc(N2CC(C)(C)C2=O)cc1	Calb FLC 72
Cc1ccc(-c2nc3c(c(=O)c4ccccc4n3C)c(=O)n2-c2ccc(F)cc2)cc1	none
Cc1ccc(CCNC(=O)CN2C(=O)COc3ccc(S(=O)(=O)N4CCOCC4)cc32)cc1	none
CCSc1nnc([C@H](Cc2ccccc2)NC(=O)OC(C)(C)C)o1	none
CC(=O)N1c2ccc(Cl)cc2C2C=CCC2C1c1cccc2ccccc12 (configuration not stated)	CSC inhib 78 (no result: Calb FLC, Mdm2 MdmX PPI)
O=C(O)c1cccc(NC(=O)c2cn(-c3ccccc3)nc2-c2cc3ccccc3o2)c1	PP1 inh 16
CC(CC(=O)N1CCN(c2cccc(Cl)c2)CC1)S(=O)(=O)c1ccc2c(c1)NC(=O)CO2 (configuration not stated)	Beta apoptosis 80
COc1ccc(OC)c(/C=C2\SC(=S)N(NS(=O)(=O)c3ccc(C)cc3)C2=O)c1	Calb FLC 89
O=C(CN(C(=O)c1ccccc1Cl)C1CCCCC1)Nc1ccc(Cl)c([N+](=O)[O-])c1	none
O=c1cc(N2CCCCC2)c(-c2ccccc2)nn1Cc1ccc(Cl)cc1Cl	CSC inhib 83
O=C1C=C(Nc2ccccc2)C(=O)c2ccccc21	Beta apoptosis 83.5
Cc1csc2c(N3CCN(C(=O)c4ccc(C(C)(C)C)cc4)CC3)ncnc12	Beta apoptosis 116
Oc1c(Cl)cc(Cl)cc1/C=N/NC(=S)NC1CC2C=CC1C2 (configuration not stated)	CSC inhib 100.2 (no result: Beta apoptosis)
O=C/C=C/c1c(-c2ccccc2)cc2oc3ccccc3cc1-2	CSC inhib 98
CCCOc1ccc2cc(C(=O)NCc3ccccc3)c(=O)oc2c1	none
COc1ccc(S(=O)(=O)N2CC(C)N(C(=O)N(C)C)C2C)cc1 (configuration not stated)	none
COc1ccc(N(CC(=O)Nc2ccc(OC)cc2OC)S(=O)(=O)c2ccccc2)cc1	none

Screening results from PubChem BioAssay.
